According to PubChem BioAssay (NCATS):
Inconclusive results are not listed. Calls of active or inactive are those of the source. Calls follow the shape of the dose curve; as a rule, active = well fitted inhibition curve with a large enough effect; inconclusive = small, poorly fitted or top-dose-only effect; inactive = flat fitted curve, though single readings scatter.

test: P-glycoprotein substrates identified in KB-8-5-11 adenocarcinoma cell line, qHTS therapeutic library screen (AID 1346987); details: KB-8-5-11 (P-gp overexpressing) viability, CellTiter-Glo, 72 h; series mostly up to 44.5 µM; activity change, negative = cytotoxicity: at the top concentration; also: nearly all actives have a fitted effect of over 65% in size
Method in brief: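 P-gp-mediated resistance screen: KB-8-5-11 cells treated 72 h with compounds in dose-response. CellTiter-Glo viability.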
% is scaled to controls: 0 for no effect and ±100 for the full control effect.

Row | Compound | outcome | activity change, negative = cytotoxicity
1 | C[C@H]1[C@H](C)CC[C@]2(C(=O)O)CC[C@]3(C)C(=CCC4[C@@]5(C)C[C@@H](O)[C@H](O)C(C)(C)C5CC[C@]43C)[C@H]12 (some centres undefined) | inactive [at 17.3 µM] | 
2 | C[C@]1(O)CC[C@@H]2C(C(=O)O)=CO[C@@H](O[C@@H]3O[C@H](COC(=O)/C=C/c4ccc(O)c(O)c4)[C@@H](O)[C@H](O)[C@H]3O)[C@@H]21 | inactive [at 17.3 µM] | 
3 | CC1=C2C(=O)C=C(CO[C@@H]3O[C@H](CO)[C@@H](O)[C@H](O)[C@H]3O)[C@@H]2[C@H]2OC(=O)[C@H](C)[C@@H]2CC1 |  | 4.62% [at 17.3 µM] (inactive)
4 | C/C=C(\C)C(=O)OC1CC2C(CC=C3CC(OC4CC(OC)C(OC5CC(OC)C(OC6CC(OC)C(OC7CC(OC)C(OC8CC(OC)C(OC9OC(CO)C(O)C(O)C9O)C(C)O8)C(C)O7)C(C)O6)C(C)O5)C(C)O4)CCC32C)C2(O)CCC(C(C)=O)C12C (centres undefined) | inactive [at 9.29 µM] | 
5 | C[C@@H]1O[C@@H](O[C@H]2[C@@H]3C=CO[C@@H](O[C@@H]4O[C@H](CO)[C@@H](O)[C@H](O)[C@H]4O)[C@@H]3[C@@]3(CO)O[C@@H]23)[C@H](O)[C@H](O)[C@H]1OC(=O)/C=C/c1ccc(O)cc1 |  | -4.27% [at 17.3 µM] (inactive)
6 | CC1=C(CCC(C)O[C@@H]2O[C@H](CO)[C@@H](O)[C@H](O)[C@H]2O)C(C)(C)CC(O)C1 (some centres undefined) |  | 3.82% (inactive)
7 | COc1ccc(N2CCN(CCCNC(=O)Cn3c(=O)c4cccn4c4c(C)ccnc43)CC2)cc1 |  | -13.1% (inactive)
8 | Nc1ccc(-n2nc(C(F)(F)F)cc2C(F)(F)F)cc1 | inactive | 
9 | COc1ccc(CC(NC(C)=O)C(=O)O)cc1 (centres undefined) | inactive | 
10 | CCCC1=CC2=C(CO1)C(=O)C(C)(O)C(OC(=O)c1c(C)cc(OC)cc1O)C2 (centres undefined) |  | 2.68% [at 17.3 µM] (inactive)
11 | C[C@@H]1O[C@@H](O[C@H]2[C@H](O[C@H]3[C@H](O[C@H]4CC[C@@]5(C)C(CC[C@]6(C)C5CC=C5[C@@H]7CC(C)(C)C[C@@H](O)[C@]7(C)CC[C@]56C)[C@@]4(C)CO)O[C@H](C(=O)O)[C@@H](O)[C@@H]3O)O[C@H](C(=O)O)[C@H](O)[C@@H]2O)[C@H](O)[C@H](O)[C@H]1O (some centres undefined) | inactive [at 9.29 µM] | 
12 | C=C(C)C1CCC2(C(=O)OC3OC(COC4OC(CO)C(O)C(O)C4O)C(OC4OC(C)C(O)C(O)C4O)C(O)C3O)CCC3(C(=O)O)C(CCC4C5(C)CCC(=O)C(C)(C)C5CCC43C)C12 (centres undefined) | inactive [at 9.29 µM] | 
13 | CC(=O)N[C@H]1[C@H](O[C@H]2CC[C@]3(C)C4CC=C5[C@@H]6CC(C)(C)CC[C@]6(C(=O)O)[C@H](O)C[C@@]5(C)[C@]4(C)CC[C@H]3C2(C)C)O[C@H](CO)[C@@H](O)[C@@H]1O (some centres undefined) |  | -2.27% [at 17.3 µM] (inactive)
14 | CC1OC(OC2C(OC3C(O[C@H]4CC[C@@]5(C)C(CC[C@]6(C)C5CC=C5C7CC(C)(C)CC(O)[C@]7(C)CC[C@]56C)C4(C)C)OC(C(=O)O)C(O)C3O)OCC(O)C2O)C(O)C(O)C1O (some centres undefined) | inactive [at 9.29 µM] | 
15 | COc1cc(O)cc(C)c1C(=O)OC1C(CO)OC(n2ccc(=O)[nH]c2=O)C1OC(C)=O (centres undefined) | inactive [at 17.3 µM] | 
16 | COc1ccc(C(=O)OC2C3C=COC(OC4OC(CO)C(O)C(O)C4O)C3C3(CO)OC23)cc1OC (centres undefined) |  | 9.26% [at 17.3 µM] (inactive)
17 | C[C@@H]1O[C@@H](O[C@H]2[C@H](OC(=O)[C@]34CCC(C)(C)C[C@H]3C3=CCC5[C@@]6(C)C[C@@H](O)[C@@H](O)[C@@](C)(CO)C6[C@H](O)C[C@@]5(C)[C@]3(C)CC4)OC[C@H](O)[C@@H]2O)[C@H](O)[C@H](O)[C@H]1O[C@@H]1OC[C@@H](O)[C@H](O[C@H]2O[C@H](C)[C@@H](O)[C@H](O)[C@@H]2O)[C@H]1O (some centres undefined) |  | 2.85% [at 9.29 µM] (inactive)
18 | C=C(C(=O)O)[C@@H]1CC[C@H](C)[C@@H]2CC(=O)C(C)=C2C1 | inactive | 
19 | O=C(OCc1ccccc1O[C@@H]1O[C@H](CO)[C@@H](O)[C@H](O)[C@H]1O)C1(O)C=CCCC1O (some centres undefined) |  | 8.75% [at 17.3 µM] (inactive)
20 | COC(O)(CC(C)C)C1Oc2cc(C)[nH]c(=O)c2O1 (centres undefined) | inactive | 
21 | C=C1C2(C)CC3C4(C)OC(C5OC56C4=CC(=O)OC6(C)C)C3(C)C13C(=O)OC(C)C3(O)C2=O (centres undefined) |  | 4.6% [at 17.3 µM] (inactive)
22 | COC1OC(OC)C(O)(CCC2(C)C(C)CCC3(C)C2CC(O)C(O)C32CO2)C1O (centres undefined) |  | 3.98% [at 17.3 µM] (inactive)
23 | COc1ccc(Oc2c(Cl)cnn(C3c4ccccc4-c4ccccc43)c2=O)cc1 |  | -17.4% (inactive)
24 | CC(C)C(O)(CO)CCO[C@@H]1O[C@H](CO[C@H]2OC[C@](O)(CO)[C@H]2O)[C@@H](O)[C@H](O)[C@H]1O (some centres undefined) | inactive [at 17.3 µM] | 
